Several values for one entry are separate records, joined by “and”; a condition that tells them apart may be missing. Equal entries are not always repeated. Hit rate of the full screen: of about 340,000 compounds, about 3,300 (0.97%) were called active. Inconclusive results (about 9%) are left out. The call rests on the fitted dose curve; in most records, active means well fitted inhibition curve with a large enough effect; inconclusive means small, poorly fitted or top-dose-only effect, or effect the other way; inactive means flat fitted curve, though single readings scatter. Some of the results follow.
Assay: qHTS Assay for Modulators of miRNAs and/or Inhibitors of miR-21; further: nearly all actives have a fitted effect of over 55% in size
Conditions: HeLa miR-21-FLuc reporter, luciferase luminescence, 48 h; actives lower the signal
Procedure, shortened: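 Compounds were titrated across several concentrations (up to approximately 40 uM) and incubated 48 hours with HeLa miR-21-FLuc reporter cells (miR-21 target sequence downstream of FLuc, endogenous miR-21). Readout was firefly luciferase luminescence after lytic detection reagent.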
Potency means the concentration at half of the fitted maximal effect.

Potency, active:
COc1cc(/C(C)=N/NC(=O)CSc2nncn2C)ccc1OCc1ccccc1Cl 10.4 µM
O=C(NCCc1cccs1)c1ccc(Cl)c(Cl)c1 2.07 µM
c1ccc2nc(-c3ccc(-n4ccnc4)cc3)ccc2c1 0.826 µM
O=C(COc1ccccc1Cl)N1CCc2ccccc21 2.07 µM
N/C(=N\OC(=O)CSc1ccccc1)c1ccncc1 14.7 µM
Cc1ccc2c(CN3CCC(C)CC3)cc(=O)oc2c1 5.21 µM
COc1ccc(/C(N)=N/OC(=O)CSc2ccccc2)cc1OC 8.26 µM
Cn1c(SCc2c(F)cccc2Cl)nnc1-c1cccs1 6.56 µM
Cc1ncc(CO)c(/C=N/N=C/c2ccccc2O)c1O 13.1 µM
c1ccc(CCSc2nccn2-c2ccccc2)cc1 1.85 µM
Nc1ccc(C(=O)OCc2nc3ccccc3s2)cc1 16.5 µM
CSc1ccc(NC(=O)NCc2ccccc2)cc1 9.27 µM
COc1ccc(N=c2sc3ccccc3n2C)cc1 3.29 µM
C/C(N)=C(/C#N)C(=O)CSc1ccccc1F 8.26 µM
O=C(Nc1ccccc1F)C(=O)Nc1cccc2ccccc12 3.29 µM
Clc1ccc2nc(N3CCCCC3)sc2c1 2.07 µM
O=[N+]([O-])c1ccccc1OCCCn1cnc2ccccc21 2.93 µM
Cc1cc(O)c(C2=Nc3ccccc3SC(c3ccc(Cl)cc3)C2)c(=O)o1 (stereo not given) 1.65 µM
Cc1ccc2c3c([nH]c2c1C)-c1nonc1CC3 7.36 µM
Cc1cc(N2CCOCC2)ccc1/C=C1/SC(=O)NC1=O 4.65 µM
COc1ccc(-n2c(C)cc(/C=C3\SC(=O)NC3=O)c2C)cc1 5.85 µM
O=C1NC(=S)N/C1=C\c1ccc(N2CCOCC2)cc1 13.1 µM
Cc1ccc(-n2c(C)cc(/C=C3\SC(=O)NC3=O)c2C)cc1 1.47 µM
Cc1ccc(/C=N/NC(=O)CSc2nc3ccccc3o2)cc1 11.7 µM
CCOc1cccc2cc(-c3csc(NC(=O)CCC(=O)NCCCN4CCC(C)CC4)n3)c(=O)oc12 1.17 µM
CN(C)c1oc(/C=C/c2ccccc2)nc1C#N 5.85 µM
CCOc1ccc(/C=C/c2nc(C#N)c(N(C)C)o2)cc1 0.329 µM
COc1ccc(Nc2oc(/C=C/c3ccccc3OC)nc2C#N)cc1 13.1 µM
COc1ccccc1/C=C/c1nc(C#N)c(N(C)C)o1 927 nM and 1.65 µM
CN1C(=O)/C(=C/C=C2\SCCN2C)SC1=S 0.464 µM
CCN1C(=O)/C(=C/C=C2/SCCN2C)SC1=S 0.185 µM
CCCCN1C(=O)/C(=C/C=C2\SCCN2C)SC1=S 5.21 µM
Cc1nc(NC(=O)c2cc3c(s2)CCCCC3)sc1C(=O)N(C)C 7.36 µM
Fc1cccc(C2NN=C(c3ccccc3)S2)c1 (stereo not given) 0.585 µM
O=C1NN(c2ccccc2)C(=O)/C1=C/c1coc2ccccc2c1=O 4.65 µM
CC1CCCCN1Cc1c(O)ccc2c(=O)c(-c3ccc(Cl)cc3)coc12 (stereo not given) 18.5 µM
Fc1ccc(OCc2cc(-c3ccccc3)no2)cc1 4.14 µM
COc1ccc(-c2cc(COc3ccccc3)on2)cc1 9.27 µM
CCCCNC(=O)c1nnn(-c2ccccc2)c1N 16.5 µM
CCN=C1S/C(=C\c2ccc(-c3cccc(C(=O)O)c3)o2)C(=O)N1CC 0.656 µM
COC(=O)C(C)N1C(=O)S/C(=C\c2ccc(-c3ccc(C(=O)O)cc3C)o2)C1=O (stereo not given) 6.56 µM
C#CCN1C(=O)S/C(=C\c2ccc(-c3ccc(C(=O)O)cc3C)o2)C1=O 3.29 µM
CC(C)N1C(=O)S/C(=C\c2ccc(-c3ccc(Cl)c(C(=O)O)c3)o2)C1=O 0.293 µM
COc1ccc(OC)c2c(N3CC(C)OC(C)C3)cc(C(F)(F)F)nc12 (stereo not given) 6.56 µM
O=C(Nc1ccccn1)c1sc2cccc(F)c2c1Cl 0.165 µM
Brc1cc(Br)c2nc(-c3ccc(N4CCOCC4)cc3)ccc2c1 14.7 µM
N#C/C(=C\c1cccnc1)c1nc2c(s1)CCCC2 2.61 µM
CCc1ccc(NC(=O)CSc2nncn2-c2cccnc2)cc1 16.5 µM
CCc1ccc(NC(=O)CSc2ccccn2)cc1 10.4 µM
Cc1cc(NC(=O)CCSc2ccccc2)ccc1Br 16.5 µM
CCc1ccc(NC(=O)CSc2ccc3nc(-c4ccc(OC)cc4)cn3n2)cc1 0.736 µM
Cc1ccc(NC(=O)CCSc2ccccn2)cc1 4.14 µM
Cc1cc(OCC(=O)N2CCCCCC2)ccc1[N+](=O)[O-] 5.85 µM
Cc1ccc(NC(=O)c2sccc2C)cc1[N+](=O)[O-] 4.14 µM
O=C(CCc1ccccc1)Nc1ccccc1[N+](=O)[O-] 14.7 µM
O=C(NC(=S)Nc1ccccc1[N+](=O)[O-])c1ccccc1 9.27 µM
O=C(Nc1ccccn1)Nc1ccccc1[N+](=O)[O-] 9.27 µM
Cc1ccc(NC(=O)C2C3CCCCC32)cc1[N+](=O)[O-] (stereo not given) 13.1 µM
Cc1cc(NC(=O)c2ccccc2[N+](=O)[O-])ccc1Br 7.36 µM
Cc1ccc(NC(=O)c2ccc(C(C)(C)C)cc2)cc1[N+](=O)[O-] 5.21 µM
CC(C)COc1ccc(C(=O)Nc2ccccc2[N+](=O)[O-])cc1 8.26 µM
O=C(Nc1ccccn1)c1cc2cc([N+](=O)[O-])ccc2s1 0.826 µM
CC(C)(C)c1cc(NC(=O)c2cccc([N+](=O)[O-])c2)no1 1.47 µM
CC(C)(C)c1ccc(C(=O)Nc2ccc([N+](=O)[O-])cn2)cc1 0.464 µM
CC(C)(C)c1ccc(NC(=O)c2ccccc2)c([N+](=O)[O-])c1 0.736 µM
